OTUD3 block: inhibitors of human OTUD3 deubiquitinase | OTU domain-containing protein 3 (Homo sapiens), Q5T2D3 | hit rate 0.7% among 47,000 | purified OTUD3, Ub-rhodamine fluorescence, 2 h | AID 1645858, 2021 | inhibition, % at 25 µM
USP17 block: inhibitors of human USP17 deubiquitinase; Ubiquitin carboxyl-terminal hydrolase 17-like protein 5 (Homo sapiens), A8MUK1; purified USP17, Ub-rhodamine cleavage fluorescence, 3 h; inhibition, % at 50 µM; hit rate 6.5% among 47,000
USP30 block: inhibitors of human USP30 deubiquitinase; purified USP30, Ub-rhodamine cleavage fluorescence; hit rate 5.3% among 47,000; inhibition, % at 25 µM
USP28 inh: inhibitors of human USP28 deubiquitinase; Ubiquitin carboxyl-terminal hydrolase 28 (Homo sapiens), Q96RU2; purified USP28, Ub-rhodamine cleavage fluorescence, 30 min; inhibition, % at 25 µM; hit rate 3% among 47,000; AID 1645857, 2021
USP8 block: inhibitors of human USP8 deubiquitinase. Ubiquitin carboxyl-terminal hydrolase 8 (Homo sapiens), P40818. purified USP8, Ub-rhodamine cleavage fluorescence, 30 min. inhibition, % at 20 µM. hit rate 4.2% among 47,000. AID 1645853, 2021
Target sequence (P40818 whole entry, looked up): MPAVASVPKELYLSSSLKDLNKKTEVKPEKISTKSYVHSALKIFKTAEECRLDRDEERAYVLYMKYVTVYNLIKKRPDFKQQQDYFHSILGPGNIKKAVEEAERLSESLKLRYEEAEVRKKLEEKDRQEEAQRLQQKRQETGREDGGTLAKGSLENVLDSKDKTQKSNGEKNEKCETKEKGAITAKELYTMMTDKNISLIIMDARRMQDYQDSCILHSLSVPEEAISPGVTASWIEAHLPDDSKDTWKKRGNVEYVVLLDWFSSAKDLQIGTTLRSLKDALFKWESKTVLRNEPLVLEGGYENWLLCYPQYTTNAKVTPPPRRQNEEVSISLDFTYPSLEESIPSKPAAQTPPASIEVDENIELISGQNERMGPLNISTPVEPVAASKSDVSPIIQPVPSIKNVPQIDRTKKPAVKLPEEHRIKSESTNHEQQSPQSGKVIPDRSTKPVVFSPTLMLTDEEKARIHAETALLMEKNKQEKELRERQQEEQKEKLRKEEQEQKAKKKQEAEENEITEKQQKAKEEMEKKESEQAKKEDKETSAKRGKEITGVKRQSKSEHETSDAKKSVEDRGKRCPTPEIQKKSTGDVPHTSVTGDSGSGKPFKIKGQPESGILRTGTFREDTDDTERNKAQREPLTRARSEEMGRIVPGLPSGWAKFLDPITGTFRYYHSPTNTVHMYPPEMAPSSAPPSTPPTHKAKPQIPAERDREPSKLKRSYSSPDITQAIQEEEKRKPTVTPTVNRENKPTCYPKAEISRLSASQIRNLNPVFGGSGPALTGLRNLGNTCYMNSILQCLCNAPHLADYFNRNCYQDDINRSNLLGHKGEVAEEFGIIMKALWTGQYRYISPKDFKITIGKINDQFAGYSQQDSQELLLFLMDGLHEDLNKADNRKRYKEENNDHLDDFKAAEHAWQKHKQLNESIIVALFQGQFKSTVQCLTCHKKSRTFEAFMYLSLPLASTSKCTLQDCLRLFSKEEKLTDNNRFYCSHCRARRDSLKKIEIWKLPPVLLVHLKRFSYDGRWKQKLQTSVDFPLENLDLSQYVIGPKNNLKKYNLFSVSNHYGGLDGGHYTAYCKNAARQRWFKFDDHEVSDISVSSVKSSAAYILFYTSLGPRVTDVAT
A number is an active result; - = inactive; . = no result shown. Only some compounds are listed: those with a hit (about 13% of all), similar ones and a draw of the others. No stated cut-off is given here; in the data, active means inhibition above about 30%; inactive means the rest.

SMILES	OTUD3 block	USP17 block	USP30 block	USP28 inh	USP8 block
O=c1cc(-c2ccc(O)c(O)c2)oc2cc(O)cc(O)c12	101.0	99.5	100.7	98.8	31.4
c1ccc(-n2cnnc2C2CCN(Cc3cccnc3)CC2)cc1	-	-	-	-	-
CN(C)S(=O)(=O)N1CCCC(Cc2cnc(-c3ncc[nH]3)cn2)C1 (configuration not stated)	-	-	-	-	-
O=S(=O)(c1ccccc1)N1CCC(Nc2cccnc2)C1 (configuration not stated)	-	-	-	-	-
CC(=O)c1cccc(NC(=O)c2ccc(CN(c3ccc(C)c(C)c3)S(C)(=O)=O)cc2)c1	-	-	-	72.9	-
CCOC(=O)c1ccc(N2C(=O)c3n[nH]c(C)c3C2c2ccc(Cl)cc2)cc1 (configuration not stated)	-	-	-	-	-
Fc1ccccc1N1CCN(Cc2c(-c3ccc(Cl)cc3)nc3ccccn23)CC1	-	-	-	-	-
Cc1ccc(NC(=O)CCc2nnc3c(=O)n(-c4cc(C)cc(C)c4)ccn23)cc1	-	-	43	-	42
Cc1ccc2cc3c(nc2c1)OC(=O)N(Cc1ccc(C)o1)C3	-	-	-	-	50.1
O=C(NCC(=O)N1CCC2(CC1)NCCc1[nH]cnc12)c1ccc(-c2ccccc2)cc1	-	-	-	-	49
Cc1ccccc1-c1nc(Cn2ccnc2C)no1	-	-	-	32	-
O=C1NC(C(=O)O)=CC(c2ccc3c(c2)OCO3)N1 (configuration not stated)	-	-	-	-	-
Cc1cccc(CNC(=O)C2CCN(c3cnc(N4CCOCC4)nc3)CC2)c1	-	-	-	-	-
COc1ccc2nc(N(CCCn3ccnc3)C(=O)c3ccc(Cl)s3)sc2c1	-	42	50	-	-
COc1ccc(CC(=O)N2CCC3(CC2)NCCc2[nH]cnc23)cc1	-	-	-	-	-
CC(=O)N(O)CCC[C@@H]1NC(=O)[C@H](CCCN(O)C(C)=O)NC1=O	-	36	-	-	-
Fc1ccc(Nc2nc(NCCCn3ccnc3)nc3[nH]ncc23)cc1	-	-	-	-	-
Cc1ccc(CSc2nc3nc4c(cn3n2)C(=O)CCC4)cc1	-	-	.	.	-
COC1=C(N)C(=O)c2nc(-c3nc(C(=O)O)c(C)c(-c4ccc(O)c(OC)c4O)c3N)ccc2C1=O	-	45.7	-	31.1	-
Cc1cccc(NC(=O)CNc2nc(Nc3ccccc3)nc(Nc3ccccc3)n2)c1	-	.	32	-	-
CC(=O)c1ccc(N2CCN(C(=O)c3ccc(-c4noc(C)n4)cc3)CC2)cc1	-	-	-	-	-
O=C(Nc1ccccc1F)c1ccc(N2CCCC2)nn1	-	-	-	-	-
COc1ccccc1NC(=O)c1cccc(S(=O)(=O)NCc2ccccc2)c1	-	-	-	-	-
O=C(CSc1nnc(-c2ccc3c(c2)OCCO3)o1)N1CCCc2ccccc21	-	-	-	-	-
Cc1cccc(C(=O)Nc2ccc3c(c2)C(=O)N(C)c2ccccc2O3)c1	-	-	-	47	-
SMILES	OTUD3 block	USP17 block	USP30 block	USP28 inh	USP8 block
Cn1c(=O)[nH]c(=O)c2c1nc(SCCCO)n2Cc1ccccc1Cl	-	.	-	-	-
Cc1cccc(CN2C(=O)N(Cc3ccccc3)S(=O)(=O)c3ccccc32)c1	-	-	34	-	-
CN(C)c1ccc(NC(=O)COC(=O)C2(c3ccc(F)cc3)CCCC2)cc1	-	.	-	-	72
COc1cccc(C(=O)NCC(c2ccco2)N2CCCC2)c1 (configuration not stated)	-	-	-	-	-
O=C(CSc1cc(NCc2ccc(Cl)cc2)ncn1)NCC1CCCO1 (configuration not stated)	-	-	-	-	-
COc1cccc(Cn2nc3n(CC(C)C)c(=O)c4ccc(C(=O)NC(C)C)cc4n3c2=O)c1	-	-	30.3	-	-
N#Cc1c(-c2ccccc2Cl)c2c([nH]c1=O)-c1ccccc1CC2	-	-	-	-	47.5
Cc1[nH]c2ccccc2c1CCNC(=O)/C(=C/c1ccccc1)NC(=O)c1ccccc1	-	-	-	-	-
N#Cc1cccc(C(=O)NC2(c3nc(-c4ccncc4)no3)CCCCC2)c1	-	-	-	-	-
O=C(Nc1ccc2nc3n(c(=O)c2c1)CCCC3)c1ccc(F)cc1Cl	-	-	-	-	-
Cc1cc(O)c(C)c(O)c1C=O	-	-	-	-	-
O=C(NCCc1cccc(Cl)c1)c1ccc(-c2ccccc2)cc1	-	-	-	-	-
COc1ccccc1OCC(=O)Nc1cccc2ccc(C)nc12	-	47	34	-	-
CCC(C)N(CCNC(=O)CC1Oc2ccccc2NC1=O)C1CCCCC1 (configuration not stated)	-	-	-	-	-
CSc1ccccc1C(=O)Nc1c(C(N)=O)oc2ccccc12	-	-	-	30	-
Cc1ccc(NC(=O)C2CCN(c3cncnc3N3CCCC3)CC2)cc1	-	-	-	90.4	-
Cc1cccc(NS(=O)(=O)c2cc(C(=O)Nc3ccccc3)ccc2Cl)c1	-	-	-	-	-
CCOc1ccc(CNC(=O)C2CCCN(c3nc4ccccc4[nH]3)C2)cc1OC (configuration not stated)	-	-	-	-	-
CNC(=O)[C@@H]1CN2CCN(C(=O)c3cccc(C#N)c3)C[C@@H]2[C@H]1c1ccccc1	-	-	-	-	-
CN1CCN(c2ncnc3c2oc2ccc(Cl)cc23)CC1	88	-	-	-	-
CCc1nnc(-c2nnc(NCCOc3ccccc3OC)c3ccccc23)o1	-	-	33.5	-	66.0
CCOc1ccc(NC(=O)COc2ccccc2OC)c2cccnc12	-	-	-	-	33
O=C(CCCCCn1c(=O)c2sccc2n(CC(=O)c2ccccc2)c1=O)Nc1ccccc1	-	-	-	-	-
O=C(Nc1ccc2sccc2c1)c1ccc(F)cc1	-	49	58	-	-
O=C(Nc1ccc2nccnc2c1)c1cccc(C(F)(F)F)c1	-	-	76	32	-
SMILES	OTUD3 block	USP17 block	USP30 block	USP28 inh	USP8 block
O=C1COc2ccc(C(=O)COC(=O)c3cccnc3)cc2N1	-	-	-	-	-
CCc1ccc(CNC(=O)CN2C(=O)CSc3cccn3-c3ccccc32)cc1	-	-	-	-	-
O=C(CCCC(=O)c1ccccc1)Nc1ccc(F)cc1Cl	-	30	-	-	35
Cc1noc([C@@H]2C[C@H]3CN(Cc4ccoc4)C[C@H]3O2)n1	-	-	-	-	-
CCOc1ccc2cc3c(nc2c1)OC(=O)N(Cc1ccc(OC)cc1)C3	-	-	37.8	-	77.3
Cc1ccc2c(c1)C(=O)c1c(O)cccc1C2=O	-	-	-	-	-

Compound activity: PubChem, Buhrlage Lab, Dana-Farber Cancer Institute and Novartis Institutes for BioMedical Research (Cambridge, Mass)
